Data: PubChem BioAssay (EPA / NIEHS)
The source made the active and inactive calls. How the source made its calls: active means hit-call score of the fitted dose curve at least 0.9, where 1 is the maximum; inactive means score below 0.9.

Assays:
[1] = ATG_CRE_CIS: Attagene CIS-FACTORIAL HepG2 Assay for human cAMP Responsive Element (CRE) binding protein 3 (AID 2282926); settings: HepG2 CRE cis-reporter, Attagene multiplexed mRNA; actives raise or lower the signal
How it was run: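 Multiplexed transcription-unit reporters transfected into HepG2; 24 h dosing; RT-PCR/capillary electrophoresis fluorescence read-out; bidirectional fit vs DMSO.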

[2] = ATG_CMV_CIS: Attagene CIS-FACTORIAL HepG2 Assay for human CMV (Internal Marker) (AID 2282928); settings: HepG2 CMV promoter reporter, transcription factor profiling; actives raise or lower the signal;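 further: endpoint acts as a background internal control marker rather than a target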
How it was run: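 After transient transfection of HepG2 with reporter transcription units driven by cis-regulatory promoters, cells receive test chemical for 24 h. Labeled reporter amplicons, digested with HpaI, are sized and quantified by capillary electrophoresis against DMSO.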

[3] = ATG_DR4_LXR_CIS: Attagene CIS-FACTORIAL HepG2 Assay for human Liver X Receptor (LXR), DR4 submotif (AID 2282929); settings: HepG2 Attagene DR4 cis-reporter, mRNA transcription; actives raise or lower the signal
How it was run: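 Measures endogenous transcription factor activity via a DR4-driven reporter transcript in human HepG2 cells. Compounds incubated 24 h; mRNA quantified by RT-PCR and capillary electrophoresis, analysed as gain or loss of signal versus DMSO.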

[4] = ATG_AP_1_CIS: Attagene CIS-FACTORIAL HepG2 Assay for human Activator Protein 1 (AP-1) (AID 2282931); settings: HepG2 Attagene cis-factorial AP-1 reporter mRNA; actives raise or lower the signal
How it was run: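 Bidirectional concentration-response fitting against DMSO controls. Underlying signal: reporter mRNA from cis-promoter constructs in transiently transfected HepG2, measured after 24 h by RT-PCR and capillary electrophoresis.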

[5] = ATG_AP_2_CIS: Attagene CIS-FACTORIAL HepG2 Assay for human Activator Protein 2 (AP-2) (AID 2282932); settings: HepG2 AP-2 cis-reporter, Attagene transcription factor profiling; actives raise or lower the signal
How it was run: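 HepG2 cells transiently transfected with cis-element reporter units and exposed for 24 h. Reporter mRNA measured by RT-PCR, FAM labelling, HpaI digestion and capillary electrophoresis. Changes in either direction fitted relative to DMSO.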

[6] = ATG_BRE_CIS: Attagene CIS-FACTORIAL HepG2 Assay for human Bone Morphogenetic Protein (BMP) Response Element (BRE) (AID 2282933); settings: HepG2 BMP response element reporter, Attagene transcription factor profiling; actives raise or lower the signal
How it was run: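 Fluorescence-labelled reporter cDNA fragments, separated by capillary electrophoresis, gave the signal for this component of a 52-readout multiplex. HepG2 cells were transfected, exposed to chemicals for 24 h, and compared with DMSO using bidirectional fitting.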

[7] = ATG_E_Box_CIS: Attagene CIS-FACTORIAL HepG2 Assay for human Enhancer Box (E-box) (AID 2282936); settings: HepG2 E-box cis-reporter transcription, actives raise or lower the signal
How it was run: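 HepG2 cells transiently transfected with multiplexed cis-element reporter units, dosed 24 h; reporter mRNA quantified by RT-PCR, 6-FAM labelling, HpaI digestion and capillary electrophoresis. E-box (USF1) signal fitted bidirectionally vs DMSO.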

[8] = ATG_M_61_CIS: Attagene CIS-FACTORIAL HepG2 Assay for M61 Transcription Factor (Internal Marker) (AID 2282937); settings: HepG2 Attagene CIS-FACTORIAL M61 internal marker reporter; actives raise or lower the signal
How it was run: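 Fluorescence from labelled cDNA fragments, separated by capillary electrophoresis, quantifies reporter induction. HepG2 cells bearing transiently transfected cis-promoter MRTUs were incubated with test chemical for 24 h; DMSO defined baseline for gain/loss fitting.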

[9] = ATG_EGR_CIS: Attagene CIS-FACTORIAL HepG2 Assay for human Early Growth Response 1 (EGR1) (AID 2282938); settings: HepG2 Attagene CIS-FACTORIAL EGR reporter mRNA; actives raise or lower the signal
How it was run: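 Cell-based multiplex transcription assay: HepG2 carrying transfected cis-element reporter units, 24 h chemical treatment. Fluorescence from capillary electrophoresis of RT-PCR products gives mRNA levels; fitting is bidirectional relative to DMSO.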

[10] = ATG_M_19_CIS: Attagene CIS-FACTORIAL HepG2 Assay for M19 Transcription Factor (Internal Marker) (AID 2282939); settings: HepG2 Attagene CIS-FACTORIAL M19 internal marker reporter; actives raise or lower the signal
How it was run: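 HepG2, MRTU transient transfection, 24 h dosing. Total RNA → RT-PCR → 6-FAM primer extension → HpaI digest → CE fluorescence. Bidirectional curve fit, DMSO negative control.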

[11] = ATG_Ets_CIS: Attagene CIS-FACTORIAL HepG2 Assay for human Erythroblast Transformation Specific (ETS) (AID 2282941); settings: HepG2 ETS cis-reporter transcription, actives raise or lower the signal
How it was run: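 Human HepG2 hepatoma cells were transiently transfected with promoter-driven reporter constructs and treated for 24 hours. Reporter transcripts were quantified by RT-PCR with fluorescent primer extension; bidirectional curve fitting used DMSO as reference.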

[12] = ATG_FoxO_CIS: Attagene CIS-FACTORIAL HepG2 Assay for human Forkhead box O (FoxO) (AID 2282943); settings: HepG2 Attagene cis-reporter, FoxO element, mRNA; actives raise or lower the signal
How it was run: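 HepG2 cells transiently transfected with cis-element-driven reporter units report endogenous FoxO activity. After 24 h chemical exposure, reporter mRNA quantified by RT-PCR, fluorescent labeling, HpaI digestion and capillary electrophoresis; bidirectional fit versus DMSO.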

[13] = ATG_ISRE_CIS: Attagene CIS-FACTORIAL HepG2 Assay for human Interferon Regulatory Factor 1 (IRF1) binding to an Interferon-Stimulated Response Element (ISRE) (AID 2282948); settings: HepG2 ISRE cis-reporter (Attagene), mRNA transcription readout; actives raise or lower the signal
How it was run: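 Cell-based cis-reporter assay; HepG2; 24 h exposure; reporter mRNA by RT-PCR plus capillary electrophoresis fluorescence; activity in either direction scored relative to DMSO.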

[14] = ATG_M_06_CIS: Attagene CIS-FACTORIAL HepG2 Assay for M06 Transcription Factor (Internal Marker) (AID 2282950); settings: HepG2 Attagene CIS-FACTORIAL M06 internal marker reporter; actives raise or lower the signal
How it was run: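 Measured 24 h post-dosing in transiently transfected HepG2 cells, this internal-marker endpoint reports reporter mRNA via RT-PCR with fluorescent primer extension and capillary electrophoresis. DMSO served as negative control and baseline for bidirectional fitting.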

[15] = biological target: Paired box protein Pax-6 (Homo sapiens) (UniProt P26367); test: ATG_Pax6_CIS: Attagene CIS-FACTORIAL HepG2 Assay for human Paired Box 6 (PAX6) (AID 2282956); settings: HepG2 CIS-FACTORIAL PAX6 reporter transcription, RNA readout; actives raise or lower the signal
Chain of Paired box protein Pax-6 (Homo sapiens) (P26367 whole entry, looked up): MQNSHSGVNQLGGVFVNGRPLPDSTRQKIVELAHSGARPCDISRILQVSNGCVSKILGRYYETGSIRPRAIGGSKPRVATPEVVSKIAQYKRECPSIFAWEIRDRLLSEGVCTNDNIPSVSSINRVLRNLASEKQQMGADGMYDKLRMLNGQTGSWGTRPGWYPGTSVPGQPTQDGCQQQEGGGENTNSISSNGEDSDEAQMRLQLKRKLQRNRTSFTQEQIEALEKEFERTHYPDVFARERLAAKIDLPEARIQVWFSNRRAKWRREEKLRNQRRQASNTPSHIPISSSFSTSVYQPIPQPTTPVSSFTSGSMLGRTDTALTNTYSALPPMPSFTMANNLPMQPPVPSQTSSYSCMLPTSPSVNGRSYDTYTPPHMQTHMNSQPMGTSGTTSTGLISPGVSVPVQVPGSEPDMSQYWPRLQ
How it was run: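 Multiplexed cis-reporter HepG2 system; 24 h treatment; reporter mRNA read by RT-PCR/CE fluorescence; bidirectional fit vs DMSO.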

[16] = ATG_SREBP_CIS: Attagene CIS-FACTORIAL HepG2 Assay for human Sterol Regulatory Element Binding (SREBP) (AID 2282962); settings: HepG2 Attagene cis-factorial SREBP reporter, mRNA; actives raise or lower the signal
How it was run: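 mRNA induction of transfected cis-promoter reporters in HepG2 cells, 24 h post-dose. Detection: RT-PCR with 6-FAM-labelled products, HpaI digest, capillary electrophoresis. DMSO served as negative control and baseline.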

[17] = ATG_TA_CIS: Attagene CIS-FACTORIAL HepG2 Assay for human TA Basal Promoter (AID 2282964); settings: HepG2 Attagene CIS-factorial TA basal promoter reporter; actives raise or lower the signal
How it was run: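 Cis-factorial format in HepG2: reporters report endogenous factors, not chimeric Gal4 fusions. After 24 h treatment, reporter transcripts were measured by RT-PCR-capillary electrophoresis fluorescence, analysed bidirectionally versus DMSO.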

[18] = ATG_TCF_b_cat_CIS: Attagene CIS-FACTORIAL HepG2 Assay for human T-Cell-Factor with beta-catenin (TCF/b-cat) (AID 2282965); settings: HepG2 TCF/beta-catenin cis-reporter transcription, actives raise or lower the signal
How it was run: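 HepG2 cells transiently transfected with cis-promoter-driven multiplexed reporter units; reporter mRNA measured 24 h after dosing by RT-PCR, FAM labelling, HpaI digestion and capillary electrophoresis. Bidirectional fitting relative to DMSO baseline.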

[19] = ATG_TGFb_CIS: Attagene CIS-FACTORIAL HepG2 Assay for human Transforming Growth Factor (TGF) (AID 2282967); settings: HepG2 Attagene CIS TGFb reporter, mRNA transcription; actives raise or lower the signal
How it was run: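 Multiplexed cis-reporter HepG2 system, 24 h treatment; mRNA induction read by fluorescence after RT-PCR and CE; DMSO negative control, bidirectional curve fitting.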

[20] = ATG_Oct_MLP_CIS: Attagene CIS-FACTORIAL HepG2 Assay for human Octamer-Binding Transcription Factor (Oct) (AID 2282993); settings: HepG2 Attagene cis-factorial Oct reporter, mRNA; actives raise or lower the signal
How it was run: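 After 24 h compound exposure, transfected HepG2 cells were lysed for total RNA; reporter-specific cDNA was PCR-amplified, fluorescently labelled and sized by capillary electrophoresis. Bidirectional curve fitting used DMSO as baseline.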

Measured: AC50

CC[N+](CC)(CC(=O)Nc1c(C)cccc1C)Cc1ccccc1
inactive: [1] | [2] | [3] | [4] | [5] | [6] | [7] | [8] | [9] | [10] | [11] | [12] | [13] | [14] | [15] | [16] | [17] | [18] | [19] | [20]

COC(=O)/C=C\C(=O)OC
inactive: [1] | [2] | [3] | [5] | [6] | [7] | [8] | [10] | [12] | [14] | [15] | [16] | [17] | [18] | [19] | [20]
active: [4] 28.1 µM | [9] 83.1 µM | [11] 100 µM | [13] 45.8 µM

COC(OC)C(C)c1ccccc1 (centres undefined)
inactive: [1] | [2] | [3] | [4] | [5] | [6] | [7] | [8] | [9] | [10] | [11] | [12] | [13] | [14] | [15] | [16] | [17] | [18] | [19] | [20]

c1cc(N(CC2CO2)CC2CO2)ccc1Cc1ccc(N(CC2CO2)CC2CO2)cc1 (centres undefined)
active: [2] 26.6 µM | [3] 27.3 µM | [4] 54.4 µM | [5] 26.3 µM | [7] 34.3 µM | [9] 18.4 µM | [13] 21.7 µM | [15] 9.31 µM | [16] 26.4 µM | [17] 26.1 µM | [18] 26.1 µM | [20] 8.18 µM
inactive: [1] | [6] | [8] | [10] | [11] | [12] | [14] | [19]

CCOC(=O)c1ccccc1
active: [3] 128 µM | [11] 180 µM | [13] 167 µM
inactive: [1] | [2] | [4] | [5] | [6] | [7] | [8] | [9] | [10] | [12] | [14] | [15] | [16] | [17] | [18] | [19] | [20]

O=C(CC(C(=O)OC1CCCCC1)S(=O)(=O)O)OC1CCCCC1 (centres undefined)
inactive: [1] | [2] | [3] | [4] | [5] | [6] | [7] | [8] | [9] | [10] | [11] | [12] | [13] | [14] | [15] | [16] | [17] | [18] | [19] | [20]

Oc1ccc(Oc2ccccc2)cc1
inactive: [1] | [4] | [5] | [6] | [7] | [8] | [9] | [10] | [11] | [12] | [13] | [14] | [15] | [16] | [17] | [18] | [19] | [20]
active: [2] 44.9 µM
